Assay results from PubChem BioAssay (EPA / NIEHS).
Records with an inconclusive call do not appear. Calls of active or inactive are those of the source. How the source made its calls, unless noted: active means hit-call score of the fitted dose curve at least 0.9, where 1 is the maximum; inactive means score below 0.9.

How the values were obtained:
[1] = molecular target: Paired box protein Pax-6 (Homo sapiens) (UniProt P26367); assay: ATG_Pax6_CIS: Attagene CIS-FACTORIAL HepG2 Assay for human Paired Box 6 (PAX6) (AID 2282956); settings: HepG2 CIS-FACTORIAL PAX6 reporter transcription, RNA readout; actives raise or lower the signal
Summary of the method: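 HepG2 cells transiently transfected with cis-promoter-driven multiplexed reporter units sensing endogenous transcription factor activity; 24 h chemical exposure. Reporter mRNA quantified by RT-PCR, 6-FAM labelling, HpaI digestion and capillary electrophoresis; bidirectional fit versus DMSO baseline.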

[2] = ATG_PXRE_CIS: Attagene CIS-FACTORIAL HepG2 Assay for human Pregnane X Receptor Element (PXRE) (AID 2282957); settings: HepG2 Attagene CIS-FACTORIAL PXRE reporter, mRNA; actives raise or lower the signal
Summary of the method: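 Cis-element reporter mRNA in human hepatoma HepG2 cells is measured 24 h post-dosing by RT-PCR, primer-extension labeling and capillary electrophoresis; gain or loss of signal is fitted relative to DMSO.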

[3] = ATG_PPRE_CIS: Attagene CIS-FACTORIAL HepG2 Assay for human Peroxisome Proliferator-activated Response Element (PPRE) (AID 2282958); settings: HepG2 PPRE cis-element reporter, Attagene transcription factor profiling; actives raise or lower the signal
Summary of the method: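 Measured endpoint: PPRE-controlled reporter mRNA, detected by RT-PCR and capillary electrophoresis fluorescence, from transiently transfected HepG2 cells 24 h after dosing. Curves fitted in both directions using DMSO baseline.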

[4] = ATG_Sox_CIS: Attagene CIS-FACTORIAL HepG2 Assay for human SRY-box transcription factor (SOX) (AID 2282960); settings: HepG2 Attagene cis-factorial SOX reporter, mRNA; actives raise or lower the signal
Summary of the method: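 Gain- or loss-of-signal endpoint, fitted bidirectionally with DMSO as negative control. Based on reporter mRNA from transfected HepG2 cells harvested 24 h post-treatment and quantified via RT-PCR and capillary electrophoresis.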

[5] = molecular target: Transcription factor Sp1 (Homo sapiens) (UniProt P08047); assay: ATG_Sp1_CIS: Attagene CIS-FACTORIAL HepG2 Assay for human Specificity Protein 1 (Sp1) (AID 2282961); settings: HepG2 Sp1 cis-reporter transcription, actives raise or lower the signal
Summary of the method: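 Endpoint reflects endogenous Sp1 transcriptional activity, not an exogenous fusion protein: HepG2 cells with transfected cis-regulated reporters, 24 h dosing, RT-PCR/capillary electrophoresis mRNA read-out, DMSO-normalised bidirectional fit.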

[6] = ATG_SREBP_CIS: Attagene CIS-FACTORIAL HepG2 Assay for human Sterol Regulatory Element Binding (SREBP) (AID 2282962); settings: HepG2 Attagene cis-factorial SREBP reporter, mRNA; actives raise or lower the signal
Summary of the method: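 HepG2 cells transiently transfected with multiplexed cis-promoter reporter units sensing endogenous transcription factors; reporter mRNA measured 24 h after dosing by RT-PCR, 6-FAM labeling, HpaI digestion and capillary electrophoresis. Bidirectional fit versus DMSO.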

[7] = molecular target: Signal transducer and activator of transcription 3 (Homo sapiens) (UniProt P40763); assay: ATG_STAT3_CIS: Attagene CIS-FACTORIAL HepG2 Assay for human Signal Transducer and Activator of Transcription 3 (STAT3) (AID 2282963); settings: HepG2, Attagene cis-factorial STAT3 reporter transcription; actives raise or lower the signal
Summary of the method: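 Transcript-level reporter assay. HepG2 transient MRTU transfection, 24 h exposure, fluorescence detection after RT-PCR and CE; DMSO baseline.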

[8] = ATG_TA_CIS: Attagene CIS-FACTORIAL HepG2 Assay for human TA Basal Promoter (AID 2282964); settings: HepG2 Attagene CIS-factorial TA basal promoter reporter; actives raise or lower the signal
Summary of the method: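 HepG2 cells transiently transfected with multiple reporter units under cis promoter elements, reporting endogenous transcription factor activity; this endpoint tracks the TA basal promoter as background control. Reporter mRNA after 24 h dosing measured by RT-PCR/capillary electrophoresis; bidirectional fits versus DMSO.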

[9] = ATG_TCF_b_cat_CIS: Attagene CIS-FACTORIAL HepG2 Assay for human T-Cell-Factor with beta-catenin (TCF/b-cat) (AID 2282965); settings: HepG2 TCF/beta-catenin cis-reporter transcription, actives raise or lower the signal
Summary of the method: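 In this cis-format system, transfected HepG2 cells report endogenous transcription factor activity. Readout after 24 h exposure is reporter transcript abundance from RT-PCR and capillary electrophoresis, analysed for gain or loss of signal versus DMSO.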

[10] = ATG_TAL_CIS: Attagene CIS-FACTORIAL HepG2 Assay for human TAL Basal Promoter (AID 2282966); settings: HepG2 Attagene cis-factorial TAL promoter reporter; actives raise or lower the signal;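 further: background control endpoint measuring basal TAL promoter reporter mRNA not a specific factor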
Summary of the method: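 In this cell-based multiplex, HepG2 liver cells bearing cis-promoter reporter constructs are dosed for 24 hours. Total RNA is reverse-transcribed and amplified, labelled fragments are sized by capillary electrophoresis, and signal changes are fitted bidirectionally versus DMSO.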

[11] = ATG_TGFb_CIS: Attagene CIS-FACTORIAL HepG2 Assay for human Transforming Growth Factor (TGF) (AID 2282967); settings: HepG2 Attagene CIS TGFb reporter, mRNA transcription; actives raise or lower the signal
Summary of the method: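 HepG2 cells transiently transfected with cis-promoter-driven multiple reporter units measure endogenous TF activity; reporter mRNA quantified at 24 h by RT-PCR, FAM labeling, HpaI digestion and capillary electrophoresis. Bidirectional fit vs DMSO.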

[12] = ATG_VDRE_CIS: Attagene CIS-FACTORIAL HepG2 Assay for human Vitamin D Receptor Element (VDRE) (AID 2282968); settings: HepG2 VDRE cis-reporter transcription, actives raise or lower the signal
Summary of the method: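 RT-PCR/CE readout of reporter mRNA; HepG2, transient transfection, 24 h dosing; DMSO baseline; bidirectional analysis.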

[13] = molecular target: X-box-binding protein 1 (Homo sapiens) (UniProt P17861); assay: ATG_Xbp1_CIS: Attagene CIS-FACTORIAL HepG2 Assay for human X-box Binding Protein 1 (XBP1) (AID 2282972); settings: HepG2 XBP1 cis-element reporter, Attagene multiplex; actives raise or lower the signal
Summary of the method: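 HepG2 cells transiently transfected with multiple cis-element reporter units report endogenous TF activity; 24 h exposure, then reporter mRNA measured by RT-PCR, 6-FAM labelling, HpaI digestion and capillary electrophoresis. Bidirectional fitting versus DMSO.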

[14] = ATG_GAL4_TRANS: Attagene TRANS-FACTORIAL HepG2 Assay for GAL4 (Internal Marker) (AID 2282976; active means hit-call score of the fitted dose curve at least 0.9, where 1 is the maximum); settings: HepG2 Attagene TRANS GAL4 internal marker reporter
Summary of the method: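 RT-PCR/capillary electrophoresis readout of reporter mRNA. HepG2, transient MRTU transfection (GAL4-UAS reporters), 24 h compound exposure. Background-control endpoint, positive direction vs DMSO baseline.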

[15] = molecular target: Estrogen-related receptor gamma (Homo sapiens) (UniProt P62508); assay: ATG_ERRg_TRANS: Attagene TRANS-FACTORIAL HepG2 Assay for human Estrogen-Related Receptor gamma (ERRg) (AID 2282977; active means hit-call score of the fitted dose curve at least 0.9, where 1 is the maximum;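 further: hits increase reporter signal over DMSO so potencies reflect activators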); settings: HepG2 Attagene TRANS reporter, ERRg transactivation
Summary of the method: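 Transfect HepG2 with multiple GAL4-UAS reporter transcription units; dose chemicals 24 h; isolate RNA, reverse-transcribe with oligo(dT), PCR-amplify, label with 6-FAM, digest with HpaI; size fragments by capillary electrophoresis. DMSO serves as negative control.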

[16] = molecular target: Glucocorticoid receptor (Homo sapiens) (UniProt P04150); assay: ATG_GR_TRANS: Attagene TRANS-FACTORIAL HepG2 Assay for human Glucocorticoid Receptor (GR) (AID 2282978; active means hit-call score of the fitted dose curve at least 0.9, where 1 is the maximum;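 further: activators score as hits since higher reporter transcript over DMSO is fitted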); settings: HepG2 Attagene TRANS GR reporter, mRNA transcription
Summary of the method: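 Exogenous NR-GAL4 fusion activity was assessed through induced GAL4-UAS reporter transcripts in transfected human HepG2 cells, quantified after 24 h by RT-PCR and fluorescent capillary electrophoresis with DMSO as baseline.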

[17] = ATG_M_19_TRANS: Attagene TRANS-FACTORIAL HepG2 Assay for M19 Transcription Factor (Internal Marker) (AID 2282974; active means hit-call score of the fitted dose curve at least 0.9, where 1 is the maximum); settings: HepG2 Attagene TRANS-FACTORIAL M19 internal marker reporter
Summary of the method: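 Using RT-PCR and capillary electrophoresis, reporter mRNA from transiently transfected human HepG2 cells was quantified following 24 h exposure; activity was fitted in the positive direction against DMSO.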

[18] = ATG_RORE_CIS: Attagene CIS-FACTORIAL HepG2 Assay for human RAR-related Orphan Receptor Element (RORE) (AID 2282959); settings: HepG2 Attagene cis-factorial RORE reporter, mRNA; actives raise or lower the signal
Summary of the method: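 Transiently transfected HepG2 reporter cells were treated 24 h. Reporter transcripts were detected by RT-PCR and capillary electrophoresis, with bidirectional fitting against DMSO.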

[19] = molecular target: Nuclear receptor subfamily 1 group I member 3 (Homo sapiens) (UniProt Q14994); assay: ATG_CAR_TRANS: Attagene TRANS-FACTORIAL HepG2 Assay for human Constitutive Androstane Receptor (CAR) (AID 2282969; active means hit-call score of the fitted dose curve at least 0.9, where 1 is the maximum;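 further: activators raise reporter mRNA above DMSO so AC50 marks induction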); settings: HepG2 Attagene TRANS-FACTORIAL CAR reporter
Summary of the method: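 HepG2 cells transiently transfected with multiplexed GAL4-UAS reporter units expressing chimeric NR-Gal4 proteins; compound exposure 24 h. Reporter mRNA measured by RT-PCR, 6-FAM labelling, HpaI digestion and capillary electrophoresis; gain-of-signal fitted against DMSO baseline.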

[20] = molecular target: Steroid hormone receptor ERR1 (Homo sapiens) (UniProt P11474); assay: ATG_ERRa_TRANS: Attagene TRANS-FACTORIAL HepG2 Assay for human Estrogen-Related Receptor alpha (ERRa) (AID 2282971; active means hit-call score of the fitted dose curve at least 0.9, where 1 is the maximum); settings: HepG2 Attagene TRANS reporter, ERRa transactivation
Summary of the method: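 Transfected HepG2, 24 h dosing, ERRa-Gal4 chimera driving GAL4-UAS reporter. Readout: reporter mRNA via RT-PCR plus capillary electrophoresis (fluorescence). Positive direction vs DMSO control.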

Measured: AC50

Sequence of Transcription factor Sp1 (Homo sapiens) (P08047 whole entry, looked up, the tested form may be a part): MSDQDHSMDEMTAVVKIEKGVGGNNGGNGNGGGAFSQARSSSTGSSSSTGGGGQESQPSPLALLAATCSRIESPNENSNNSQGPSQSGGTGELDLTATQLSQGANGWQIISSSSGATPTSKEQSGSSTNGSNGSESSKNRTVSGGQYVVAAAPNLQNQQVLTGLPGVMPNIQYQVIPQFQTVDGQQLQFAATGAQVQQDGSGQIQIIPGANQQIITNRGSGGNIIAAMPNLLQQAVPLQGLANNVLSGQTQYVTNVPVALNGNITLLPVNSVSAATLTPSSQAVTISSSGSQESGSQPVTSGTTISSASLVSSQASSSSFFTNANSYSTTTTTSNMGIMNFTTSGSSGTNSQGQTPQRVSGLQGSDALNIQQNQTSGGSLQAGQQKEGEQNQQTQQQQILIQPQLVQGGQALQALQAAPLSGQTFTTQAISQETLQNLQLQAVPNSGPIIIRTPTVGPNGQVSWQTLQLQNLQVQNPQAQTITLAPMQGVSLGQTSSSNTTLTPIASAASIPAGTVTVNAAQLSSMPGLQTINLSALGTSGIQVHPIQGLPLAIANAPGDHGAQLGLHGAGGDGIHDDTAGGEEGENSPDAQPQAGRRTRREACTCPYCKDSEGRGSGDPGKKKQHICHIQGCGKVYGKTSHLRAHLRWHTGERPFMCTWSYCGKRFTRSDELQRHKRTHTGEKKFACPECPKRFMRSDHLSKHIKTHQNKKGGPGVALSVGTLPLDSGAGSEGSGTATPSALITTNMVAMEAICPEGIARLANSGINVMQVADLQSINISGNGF
Sequence of X-box-binding protein 1 (Homo sapiens) (P17861 whole entry, looked up): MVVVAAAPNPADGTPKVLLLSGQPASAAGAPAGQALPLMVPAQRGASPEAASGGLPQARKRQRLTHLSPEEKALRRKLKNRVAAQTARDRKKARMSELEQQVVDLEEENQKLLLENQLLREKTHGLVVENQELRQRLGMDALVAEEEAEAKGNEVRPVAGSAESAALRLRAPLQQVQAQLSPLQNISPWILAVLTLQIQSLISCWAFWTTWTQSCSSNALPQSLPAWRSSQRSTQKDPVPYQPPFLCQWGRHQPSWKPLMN
Sequence of Glucocorticoid receptor (Homo sapiens) (P04150 whole entry, looked up, the tested form may be a part): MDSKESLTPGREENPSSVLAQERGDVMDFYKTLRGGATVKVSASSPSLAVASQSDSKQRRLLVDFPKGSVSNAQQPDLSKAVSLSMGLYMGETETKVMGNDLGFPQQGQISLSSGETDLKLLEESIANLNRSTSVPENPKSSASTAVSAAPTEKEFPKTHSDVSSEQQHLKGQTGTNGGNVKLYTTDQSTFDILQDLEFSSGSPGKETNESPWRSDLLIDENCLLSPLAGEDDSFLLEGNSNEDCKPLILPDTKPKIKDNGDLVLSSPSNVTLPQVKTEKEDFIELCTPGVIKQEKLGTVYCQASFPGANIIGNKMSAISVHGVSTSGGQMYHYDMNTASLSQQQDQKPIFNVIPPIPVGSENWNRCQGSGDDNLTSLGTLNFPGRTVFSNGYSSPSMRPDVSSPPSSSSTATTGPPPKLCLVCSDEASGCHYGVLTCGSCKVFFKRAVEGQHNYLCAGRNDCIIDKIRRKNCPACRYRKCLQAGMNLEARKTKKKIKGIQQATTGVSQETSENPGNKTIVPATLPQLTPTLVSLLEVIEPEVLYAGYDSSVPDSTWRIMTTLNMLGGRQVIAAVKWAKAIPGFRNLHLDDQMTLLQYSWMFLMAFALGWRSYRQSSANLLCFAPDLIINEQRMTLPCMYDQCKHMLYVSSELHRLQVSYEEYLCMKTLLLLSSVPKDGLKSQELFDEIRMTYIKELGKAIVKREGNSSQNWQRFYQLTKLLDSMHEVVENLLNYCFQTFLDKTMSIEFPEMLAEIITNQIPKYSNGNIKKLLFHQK
Sequence of Paired box protein Pax-6 (Homo sapiens) (P26367 whole entry, looked up): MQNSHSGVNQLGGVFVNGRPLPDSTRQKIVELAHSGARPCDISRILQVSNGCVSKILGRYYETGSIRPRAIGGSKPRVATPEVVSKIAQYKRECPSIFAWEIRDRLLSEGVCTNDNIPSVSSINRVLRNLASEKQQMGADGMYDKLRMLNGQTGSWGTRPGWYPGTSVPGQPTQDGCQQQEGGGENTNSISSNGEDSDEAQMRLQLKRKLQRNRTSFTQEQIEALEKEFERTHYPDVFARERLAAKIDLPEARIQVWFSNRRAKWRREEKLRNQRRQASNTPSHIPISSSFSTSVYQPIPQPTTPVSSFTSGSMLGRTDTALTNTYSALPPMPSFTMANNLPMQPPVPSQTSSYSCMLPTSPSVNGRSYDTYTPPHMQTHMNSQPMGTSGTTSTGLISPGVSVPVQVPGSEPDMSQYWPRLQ
Sequence of Nuclear receptor subfamily 1 group I member 3 (Homo sapiens) (Q14994 whole entry, looked up, the tested form may be a part): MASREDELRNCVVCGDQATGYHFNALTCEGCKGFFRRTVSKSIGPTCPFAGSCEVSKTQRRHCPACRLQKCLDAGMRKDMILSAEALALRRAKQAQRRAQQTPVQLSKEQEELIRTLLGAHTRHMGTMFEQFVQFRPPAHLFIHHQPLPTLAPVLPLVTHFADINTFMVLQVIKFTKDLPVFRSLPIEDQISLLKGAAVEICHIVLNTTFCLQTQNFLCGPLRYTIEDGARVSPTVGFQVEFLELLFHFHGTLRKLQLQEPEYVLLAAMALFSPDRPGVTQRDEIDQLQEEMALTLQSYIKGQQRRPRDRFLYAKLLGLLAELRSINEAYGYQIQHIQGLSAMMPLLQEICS
Sequence of Signal transducer and activator of transcription 3 (Homo sapiens) (P40763 whole entry, looked up): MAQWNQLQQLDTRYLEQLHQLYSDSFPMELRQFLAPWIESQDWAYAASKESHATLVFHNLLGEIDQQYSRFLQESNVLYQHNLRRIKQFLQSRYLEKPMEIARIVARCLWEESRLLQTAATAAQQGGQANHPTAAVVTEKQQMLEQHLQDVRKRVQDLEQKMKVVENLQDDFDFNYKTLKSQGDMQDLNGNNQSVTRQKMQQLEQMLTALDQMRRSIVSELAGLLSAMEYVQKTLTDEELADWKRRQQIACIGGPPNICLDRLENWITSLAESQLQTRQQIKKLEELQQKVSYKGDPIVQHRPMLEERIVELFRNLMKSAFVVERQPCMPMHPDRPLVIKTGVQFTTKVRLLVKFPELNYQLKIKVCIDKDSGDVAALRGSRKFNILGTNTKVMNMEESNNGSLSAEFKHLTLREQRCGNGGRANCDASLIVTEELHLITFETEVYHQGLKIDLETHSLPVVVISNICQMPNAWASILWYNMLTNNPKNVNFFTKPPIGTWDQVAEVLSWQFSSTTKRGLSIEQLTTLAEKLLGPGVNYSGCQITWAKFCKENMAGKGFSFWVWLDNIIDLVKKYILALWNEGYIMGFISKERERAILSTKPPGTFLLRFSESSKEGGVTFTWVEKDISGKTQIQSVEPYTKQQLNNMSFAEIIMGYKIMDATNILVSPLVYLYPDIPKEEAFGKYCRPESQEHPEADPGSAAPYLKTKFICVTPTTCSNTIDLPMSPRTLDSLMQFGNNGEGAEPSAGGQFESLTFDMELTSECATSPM
Sequence of Steroid hormone receptor ERR1 (Homo sapiens) (P11474 whole entry, looked up, the tested form may be a part): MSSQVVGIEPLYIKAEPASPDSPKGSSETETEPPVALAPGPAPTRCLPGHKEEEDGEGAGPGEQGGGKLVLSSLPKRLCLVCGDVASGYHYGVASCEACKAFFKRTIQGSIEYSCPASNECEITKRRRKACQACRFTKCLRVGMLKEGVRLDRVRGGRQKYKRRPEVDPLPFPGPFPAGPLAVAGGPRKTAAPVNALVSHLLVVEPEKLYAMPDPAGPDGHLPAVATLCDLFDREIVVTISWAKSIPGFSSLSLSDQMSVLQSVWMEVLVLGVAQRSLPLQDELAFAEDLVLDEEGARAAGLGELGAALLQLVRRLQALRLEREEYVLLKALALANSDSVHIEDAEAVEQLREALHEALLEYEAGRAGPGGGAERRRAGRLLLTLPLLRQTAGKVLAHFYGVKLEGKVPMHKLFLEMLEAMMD
Sequence of Estrogen-related receptor gamma (Homo sapiens) (P62508 whole entry, looked up, the tested form may be a part): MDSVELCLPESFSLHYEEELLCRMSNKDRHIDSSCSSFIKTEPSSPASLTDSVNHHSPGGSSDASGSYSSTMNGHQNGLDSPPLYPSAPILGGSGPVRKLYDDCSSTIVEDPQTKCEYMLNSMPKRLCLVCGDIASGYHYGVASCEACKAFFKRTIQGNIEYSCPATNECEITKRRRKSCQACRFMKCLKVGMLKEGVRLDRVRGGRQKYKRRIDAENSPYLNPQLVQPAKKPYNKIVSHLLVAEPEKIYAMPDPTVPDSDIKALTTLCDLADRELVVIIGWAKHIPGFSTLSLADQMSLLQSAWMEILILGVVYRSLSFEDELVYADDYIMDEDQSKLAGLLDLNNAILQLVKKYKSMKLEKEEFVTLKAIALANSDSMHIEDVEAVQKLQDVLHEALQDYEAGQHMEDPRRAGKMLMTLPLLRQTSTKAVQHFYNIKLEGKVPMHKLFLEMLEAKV

COC(=O)c1ccc([N+](=O)[O-])cc1
not listed: [17] | [18] | [19] | [20]
inactive: all other assays above

C=C1CC[C@H](O)C/C1=C/C=C1\CCC[C@]2(C)[C@@H]([C@H](C)/C=C/[C@H](C)C(C)C)CC[C@@H]12
active: [2] 3.32 µM
not listed: [10] | [13] | [14] | [15] | [17] | [18] | [19] | [20]
inactive: all other assays above

CCc1cc(C(C)(C)C)c(O)c(C(C)(C)C)c1
active: [2] 8.94 µM | [5] 33.4 µM | [6] 59.9 µM
not listed: [14] | [15] | [18] | [19] | [20]
inactive: all other assays above

CCOc1ccc(N=Nc2ccc(C=Cc3ccc(N=Nc4ccc(OCC)cc4)cc3S(=O)(=O)O)c(S(=O)(=O)O)c2)cc1
active: [2] 39.9 µM
not listed: [13] | [14] | [15] | [16] | [18] | [19] | [20]
inactive: all other assays above

CCOC(=O)C1OC1c1ccccc1 (centres undefined)
active: [3] 21.6 µM | [9] 48 µM
not listed: [15] | [18] | [19] | [20]
inactive: all other assays above

CC=CC=CCOC(=O)C(C)C
active: [2] 25 µM
not listed: [5] | [6] | [10] | [14] | [15] | [19] | [20]
inactive: all other assays above

CCCOC(=O)c1c(Cl)c(Cl)c(Cl)c(Cl)c1C(=O)OCCC
inactive: [1] | [3] | [4] | [7] | [8] | [10] | [11] | [12] | [17]
active: [2] 1.64 µM | [5] 67.1 µM | [6] 100 µM | [13] 130 µM

Cc1ccc(S(N)(=O)=O)cc1
not listed: [12] | [15] | [17] | [18] | [19] | [20]
inactive: all other assays above

Nc1ccn([C@H]2CS[C@@H](CO)O2)c(=O)n1
not listed: [10] | [12] | [14] | [15] | [18] | [20]
inactive: all other assays above

COc1ccc(CCO)cc1
active: [7] 179 µM
not listed: [5] | [15] | [19] | [20]
inactive: all other assays above

C=COCCOCCOC=C
not listed: [5] | [8] | [9] | [14] | [15] | [16] | [19] | [20]
inactive: all other assays above

CN(C)c1cccc(O)c1
active: [2] 6.77 µM
not listed: [15] | [18] | [20]
inactive: all other assays above

NC1CCCCC1N (centres undefined)
not listed: [14] | [15] | [16] | [17] | [18]
inactive: all other assays above

CC(C)Nc1nc(N)nc(Cl)n1
not listed: [14] | [15] | [18] | [19] | [20]
inactive: all other assays above

CCOc1ccccc1O
not listed: [9] | [15] | [16] | [17] | [18] | [19] | [20]
inactive: all other assays above

Cc1ccc2c(c1)C(=O)OC2=O
not listed: [14] | [15] | [18] | [20]
inactive: all other assays above

C=CCCC(=O)/C=C/C1C(C)=CCCC1(C)C (centres undefined)
active: [2] 1.18 µM | [6] 100 µM | [12] 2.44 µM
not listed: [14] | [15] | [17] | [18] | [20]
inactive: all other assays above

CC(C=O)Cc1ccc(C(C)(C)C)cc1 (centres undefined)
active: [2] 27.6 µM
not listed: [5] | [14] | [15] | [17] | [19] | [20]
inactive: all other assays above
